Bioassay records as filed in PubChem BioAssay.
N-glyco inh – increase of ERlucT glycosylation luciferase signal, primary screen, N-linked glycosylation inhibitor project, D54 ERlucT cells, luminescence, set 2; reporter increase, % at 12.5 µM; 0.23% of 360,000 active; D54 ERlucT glycosylation luciferase reporter, 24 h; percent of 100 nM tunicamycin response; AID 588692, 2011;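 active = mean luciferase reporter signal, scaled so untreated is 0 and the glycosylation-blocking control 100, at or above a set limit in every replicate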;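 also: luciferase carries N-glycosylation sites so blocking glycosylation raises the light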
PDI inh – inhibitors of human PDI, primary screen, biochemical, turbidity, single point, plate reader | Protein disulfide-isomerase (Homo sapiens), P07237 | PDI insulin aggregation turbidity, A650, 90 min | inhibition, % at 10 µM | 0.052% of 350,000 active;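 active = mean inhibition across replicates of 30% or more, whatever share of single replicates reach that level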
Target sequence (P07237 whole entry, looked up): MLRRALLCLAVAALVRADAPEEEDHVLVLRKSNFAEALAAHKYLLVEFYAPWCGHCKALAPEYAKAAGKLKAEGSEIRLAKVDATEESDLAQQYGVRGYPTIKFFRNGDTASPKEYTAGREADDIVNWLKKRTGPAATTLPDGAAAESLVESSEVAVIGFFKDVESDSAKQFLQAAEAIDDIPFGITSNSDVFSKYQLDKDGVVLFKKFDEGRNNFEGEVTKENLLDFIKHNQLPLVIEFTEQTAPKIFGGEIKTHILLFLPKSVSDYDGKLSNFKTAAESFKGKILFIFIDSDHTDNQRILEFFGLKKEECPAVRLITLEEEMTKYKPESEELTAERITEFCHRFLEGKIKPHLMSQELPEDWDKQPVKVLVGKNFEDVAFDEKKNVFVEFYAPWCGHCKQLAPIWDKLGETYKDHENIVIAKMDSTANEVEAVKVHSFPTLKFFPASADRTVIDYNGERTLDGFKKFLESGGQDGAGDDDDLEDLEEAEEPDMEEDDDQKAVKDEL
Vif inh – HIV Vif self-association inhibitors, primary screen, imaging, HEK293T, single point. HEK293T cells, Vif self-association by quenched fluorescence, 24 h. inhibition, % at 7.49 µM. 0.35% of 340,000 active. AID 602346, 2012; in the data active = inhibition above about 50%, passing the limit was not always enough
PvdQ acylase – P. aeruginosa PvdQ acylase inhibitors, primary screen, biochemical, fluorescence, plate reader and imaging, single point. AID 488965, 2010. PvdQ acylase [Pseudomonas aeruginosa LESB58]. purified PvdQ acylase. 0.063% of 340,000 active. inhibition, % at 10 µM; in the data active = inhibition above about 30%, passing the limit was not always enough
ERp5 block – inhibitors of ERp5-driven insulin aggregation, primary screen, biochemical, turbidity, absorbance 650 nm, single point. inhibition, % at 9.99 µM. Protein disulfide-isomerase A6 (Homo sapiens), Q15084. 0.05% of 350,000 active. 90 min. AID 651711, 2012;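 active = mean replicate inhibition above about 25%, with every replicate also reaching it, limit read from the data, passing the limit was not always enough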
Numbers stand for hits; i = inactive; ? = inconclusive; nt = not tested or not shown; ! = repeats disagree. An excerpt weighted towards active compounds, which were near 0.56% of everything screened.

SMILES | N-glyco inh | PDI inh | Vif inh | PvdQ acylase | ERp5 block
CCOC(=O)/C(=C\c1ccccc1)C(=O)c1cc(C(C)=O)c(Nc2ccccc2)s1 | 35 | i | i | i | nt
O=[N+]([O-])c1cccc(N/N=C/c2cccc(O)c2O)c1 | i | i | 63.8 | i | i
Cc1ccc(C(=O)NC(=C(Cl)Cl)S(=O)(=O)c2ccccc2)cc1 | ? | i | i | i | i
Cc1cc(C)c(OCC(=O)Nc2ccc3c(c2)OCO3)cc1C | i | i | 67.5 | i | nt
O=C(COC(=O)C12CC3CC(CC(O)(C3)C1)C2)Nc1cccc(Br)c1 | i | i | i | i | i
CCOc1ccc(NC(=O)COc2ccc(-n3cnnn3)cc2)cc1 | i | i | i | i | i
CC(=O)C1=C(C)OC(N)=C(C#N)C1c1cc([N+](=O)[O-])ccc1Cl (stereo not drawn) | 29.5 | i | i | i | i
COc1ccc(NC(=O)N(C)C[C@@H]2Oc3ccc(NC(=O)Nc4ccc(F)cc4)cc3CC(=O)N([C@@H](C)CO)C[C@@H]2C)cc1 | nt | nt | nt | nt | 78.7
C[C@@H]1CN([C@H](C)CO)C(=O)c2cccc(NC(=O)Nc3cccc4ccccc34)c2O[C@H]1CN(C)C(=O)Nc1ccc(C(F)(F)F)cc1 | nt | nt | nt | nt | 62
CC1(C(=O)NC2CCCC2)CCC(=O)N1Cc1cccs1 (stereo not drawn) | i | i | i | i | i
COc1cccc(-c2cc(=O)c3cc(NC(=O)c4ccc(Cl)cc4)ccc3[nH]2)c1 | i | i | i | i | i
O=C(CC1SC2=NCCN2C1=O)Nc1ccc(Br)cc1 (stereo not drawn) | i | i | 53.3 | i | i
Cn1cc(/C=N/n2cnc3scc(-c4ccc(Cl)cc4)c3c2=O)c2ccccc21 | i | i | 54 | i | nt
Cc1cccc(-n2c(Cc3ccccc3)n[nH]c2=S)c1 | i | i | i | i | i
Cn1cnc(Sc2ncnc3nc[nH]c23)c1[N+](=O)[O-] | 135.8 | i | i | i | i
COc1ccc(C(=O)C=Cc2ccc(OCc3ccccc3)c(OC)c2)cc1OC | 51.5 | i | i | nt | i
CN(CC(=O)Nc1ccc(F)c(F)c1F)C(=O)c1cc(-c2ccncc2)nc2ccccc12 | i | i | i | i | 29.0
CCOC(=O)N1CCN(C(=O)c2cccc(N3C(=O)NC4CC3(C)Oc3ccc(Cl)cc34)c2)CC1 (stereo not drawn) | 29.3 | i | i | i | i
COc1ccc(S(=O)(=O)N2c3cc(Cl)ccc3Oc3nc4ccccc4nc32)cc1 | i | i | 58.0 | i | nt
O=C(Nc1nc(-c2cc(F)ccc2F)cs1)c1ccccn1 | i | i | i | i | i
COc1cc2c(C#N)c(N3CCCC3)nc(N)c2c(N)n1 | i | i | i | i | i
COc1cc(-c2cc(=O)c3c(O)c(OC)c(OC)cc3o2)cc(OC)c1O | i | nt | 89.0 | i | i
Cc1cc(NS(=O)(=O)c2ccc(NC(=O)c3ccc(Cl)cc3Cl)cc2)no1 | i | i | 55.2 | i | i
C[C@@H]1CN([C@H](C)CO)C(=O)c2cccc(NC(=O)Nc3ccc(C(F)(F)F)cc3)c2O[C@@H]1CN(C)C(=O)Nc1cccc2ccccc12 | nt | nt | nt | nt | i
CN1CCN(CC(=O)Nc2cc(N(C)C)nc3ccccc23)CC1 | 44 | i | i | i | i
SMILES | N-glyco inh | PDI inh | Vif inh | PvdQ acylase | ERp5 block
Cc1c(NC(=O)c2cc3ccccc3oc2=O)c(=O)n(-c2ccccc2)n1C | i | i | 90 | i | nt
CCN(C[C@H]1N[C@@H](CO)[C@@H]1c1ccc(-c2ccc(F)cc2)cc1)C(=O)COC | nt | nt | nt | nt | i
C[C@@H]1CN([C@@H](C)CO)C(=O)c2cccc(NC(=O)c3ccc(-c4nccs4)cc3)c2O[C@@H]1CN(C)C(=O)Nc1cccc2ccccc12 | nt | nt | nt | nt | i
COc1ccc(-n2nnnc2SCC(=O)NCCc2ccccc2)cc1OC | i | i | i | i | i
COc1ccc(CC(C)NS(=O)(=O)c2ccc3c(c2)CCN3S(C)(=O)=O)cc1OC (stereo not drawn) | i | i | i | i | i
CC(C)N(CC(=O)Nc1ccc(Cl)cc1C(F)(F)F)C(=O)CCl | 34 | i | i | i | i
Cc1nn2c(COc3ccc(NC(=O)C(C)C)cc3)nnc2c2ccccc12 | i | i | i | i | i
COc1cc(/C=C/C(=O)OCC(=O)N(C)Cc2ccccc2)ccc1O | i | i | 51.2 | i | i
CC(C)NC(=O)N(C)C[C@@H]1Oc2c(NS(=O)(=O)c3ccccc3)cccc2C(=O)N([C@@H](C)CO)C[C@H]1C | nt | nt | nt | nt | i
O=C(N/N=C/c1ccco1)c1cccc(NC(=O)c2ccccc2Cl)c1 | i | i | i | i | i
COc1ccc(C(=O)NC(=C(Cl)Cl)S(=O)(=O)c2ccc(C)cc2)cc1 | 27 | i | i | i | i
CCc1nnc2n1N=C(c1ccc([N+](=O)[O-])cc1)CS2 | i | i | i | i | i
Cc1ccc(S/C=C\C(=O)c2ccccc2)cc1 | 47 | i | i | i | i
Cn1cnc([N+](=O)[O-])c1Sc1ncnc2nc[nH]c12 | 129.6 | i | i | i | i
COc1ccc(C2c3ccc(O)cc3Oc3ncn4nc(-c5cccnc5)nc4c32)cc1OC (stereo not drawn) | i | 41 | i | i | i
Oc1ccc(CCNc2c3ccccc3nc3ccccc23)cc1O | 37.4 | i | i | i | i
COc1ccc(C=CC(=O)c2ccc(OC)c(OC)c2)cc1O | ? | i | i | nt | i
COc1ccc(-c2cc(=O)c3c(O)c(OC)c(O)cc3o2)cc1 | i | nt | i | i | i
Oc1cccc(NC(=S)Nc2ccccc2)c1 | i | i | i | i | i
COc1ccc(C2c3ccc4ccccc4c3Oc3ncn(Cc4ccco4)c(=N)c32)cc1OC (stereo not drawn) | i | i | i | i | nt
COC(=O)NC(=C(Cl)Cl)S(=O)(=O)c1ccccc1 | 51 | i | i | i | nt
CN(CC(=O)Nc1ccc(Cl)c(C(F)(F)F)c1)C(=O)c1cc(-c2ccncc2)nc2ccccc12 | i | i | i | i | i
Cc1ccc(C(=O)COC(=O)CNC(=O)Cc2ccccc2)cc1[N+](=O)[O-] | i | i | i | i | nt
CN(C)S(=O)(=O)c1ccc(N2CCCC2)c(C(=O)Nc2nc(-c3ccc(F)cc3)cs2)c1 | i | i | i | i | i
CC(Nc1nc(-c2ccncc2)nc2ccccc12)c1ccccc1 (stereo not drawn) | i | i | i | i | i
CN(C)S(=O)(=O)c1ccc(N2CCCC2)c(C(=O)Nc2nc3ccccc3s2)c1 | 90 | i | i | i | i
COc1cc(/C=C/C(=O)/C=C(O)/C=C/c2ccc(O)c(OC)c2)ccc1O | i | 45.8 | i | i | i
C[C@@H]1CN([C@H](C)CO)C(=O)Cc2cc(NC(=O)Nc3cccc4ccccc34)ccc2O[C@@H]1CN(C)C(=O)Nc1cccc2ccccc12 | nt | nt | nt | nt | 52.0
N#CCn1c(C2CCCCC2)nc2ccccc2c1=O | i | i | i | 35 | nt
CCN(CC)CC(=O)Nc1cc(N(C)C)nc2ccccc12 | i | i | i | i | i
